# Measurements published in PubChem BioAssay AID743279 (National Center for Advancing Translational Sciences (NCATS), 2014).
# In all, about 360,000 compounds went through this assay and about 17,000 (4.7%) were called active. Not shown: some 5% with an inconclusive outcome. No stated cut-off is given here; in the data, active means activity change below about -50%; inconclusive means mostly about -30% to -49%; inactive means weaker than that. Only a selection was taken, and actives are over-represented in it overall.
# Test: qHTS for Inhibitors of Inflammasome Signaling: IL-1-beta AlphaLISA Primary Screen
# Details: THP-1 LPS/ATP IL-1B secretion, 16 h; at 57.5 µM, hits give low values
# Outline: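 THP-1 cells pretreated 1 hr with compounds (up to 57.5 uM final), then stimulated with LPS (250 ng/mL final) plus ATP (1.25 mM final); secreted IL-1B measured by AlphaLISA after 16 hr, decreased signal indicating inhibition.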
# On the % scale 0 is the no-effect control and ±100 the full control effect.
row,Structure (SMILES),activity change
1,COc1cc(C)c(CN2CCN(C(=O)CCC(=O)c3ccc(C)s3)CC2)cc1OC,-4.16% (inactive)
2,CCc1ccc(NC(=O)Nc2ccncc2)cc1,-73.4% (active)
3,COc1ccc(OCC(O)CN(C)C(=O)C(C)Oc2ccccc2)cc1 (stereo not given),-1.85% (inactive)
4,O=C(Nc1ccc(Cl)cc1)Nc1ccc(C(=O)N2CCOCC2)cc1,-29.9% (inactive)
5,CC(C)(C)C(=O)NNC(=O)c1ccc(Oc2cc(Cl)cc(Cl)c2)o1,6.58% (inactive)
6,CC1(C(=O)Nc2ccc3c(c2)OCCO3)CN(S(C)(=O)=O)CC(=O)N1Cc1cccc(F)c1 (stereo not given),-9.42% (inactive)
7,COc1ccc(C(=O)C2CCCN(Cc3cccn3-c3ccccn3)C2)c(C)c1 (stereo not given),-99.7% (active)
8,CCCCCn1nnnc1-c1nc2cc3ccccc3cc2[nH]c1=O,1.49% (inactive)
9,COc1ccc(-c2cc(C3CCN(c4ncccc4[N+](=O)[O-])CC3)[nH]n2)cc1,-28.8% (inactive)
10,O=C(c1ccc(CSc2ccccc2)cc1)N1CCCCCC1,-19.7% (inactive)
11,CN(C)CCN(C(=O)C1CCCCC1)c1nc2cc3c(cc2s1)OCO3,-5.98% (inactive)
12,C=CCOc1ccccc1CNn1c(C)n[nH]c1=S,0.633% (inactive)
13,CCC(CC)C(C(=O)NC1CCCC1)N1CCN(c2cc(C)nc3ccccc23)CC1 (stereo not given),-20.5% (inactive)
14,O=C1NC(=O)C(CCc2ccccc2)(c2ccccc2)N1 (stereo not given),-4.4% (inactive)
15,COc1ccc(OCCNS(=O)(=O)Cc2ccccc2)cc1,5.88% (inactive)
16,COc1ccc(C(=O)NCC(=O)N/N=C/c2ccc([N+](=O)[O-])o2)cc1OC,-85.8% (active)
17,Cc1cc2oc(=O)cc(CN3CCN(Cc4ccccc4)CC3)c2cc1C,1.1% (inactive)
18,O=C(c1cccs1)n1nc(NCc2ccccc2)nc1NCc1ccccc1,-57.7% (active)
19,CC(=O)N1CCN(Cc2cc(=O)oc3cc(C)ccc23)CC1,19.5% (inactive)
20,CC(C)OC(=O)c1ccc(NCc2cc(O)ccc2O)cc1Cl,0% (inactive)
21,CCCNC(=O)C1CC(=O)N(c2ccc(OCc3ccccc3)cc2)C1 (stereo not given),18% (inactive)
22,CN(Cc1ccccc1)C(=O)c1ccc(COc2ccccc2)cc1,-71.5% (active)

row,Structure (SMILES),activity change
1,Cc1cc([N+](=O)[O-])ccc1NS(=O)(=O)c1ccccc1,26.9% (inactive)
2,CCOC(=O)/C(=N\Nc1cc(Cl)ccc1Cl)N1CCN(C)CC1,19% (inactive)
3,CCCCNC(=O)C[C@@H]1C[C@@]2(C(=O)OCC)CCC=C2N(Cc2ccco2)C1=O,14.5% (inactive)
4,Cc1cc2c(C)nc(N/N=C/c3ccccc3)nc2o1,-78.8% (active)
5,CC(OC(=O)CNC(=O)c1ccco1)C(=O)Nc1ccc(Cl)cn1 (stereo not given),12.3% (inactive)
6,COc1ccc(CNC(=O)Cc2ccc(-c3ccccc3)cc2)cc1OC,0.934% (inactive)
7,O=C(NCc1ccccc1)C1=C[C@@H](c2ccc(C(F)(F)F)cc2)C[C@@H](OCc2ccc(CO)cc2)O1,-53.9% (active)
8,COc1cc(/C=C/C(=O)N2c3ccccc3Sc3ccc(C(F)(F)F)cc32)cc(OC)c1OC,-1.9% (inactive)
9,O=C1CCC/C=C/C[C@@H](CC(=O)N(CCO)Cc2ccccc2)C(=O)NC[C@H](c2ccccc2)O1,-15.8% (inactive)
10,Cn1c(=O)[nH]c(=O)c2c1nc(N1CCN(CCO)CC1)n2CCSc1nc2ccccc2s1,10.2% (inactive)
11,CC(C)c1ccc(/C=C/C(=O)NCCCN2CCOCC2)cc1,-1.14% (inactive)
12,COc1ccc(/C=C2\SC(=S)N(CCCC(=O)NC3CCCC3)C2=O)cc1OC,7.66% (inactive)
13,CCOc1ccc(C(C)=O)cc1COC(=O)c1cnc(Cl)c(Cl)c1,-108% (active)
14,CN(C(=O)c1cccc(NC(=O)Cc2ccc(NC(=O)C3CCN(C(=O)C4CCCCC4)CC3)cc2)c1)C1CCC1,-1.34% (inactive)
15,O=C(COc1ccc(S(=O)(=O)N2CCCC2)cc1[N+](=O)[O-])N1CCCCC1,10.9% (inactive)
16,Cc1cc(C)cc(C(=O)N2CCN=C2SCc2ccc([N+](=O)[O-])cc2)c1,7.28% (inactive)
17,Nc1[nH]c(C(=O)c2ccccc2)c(-c2ccncc2)c1C(=O)NCc1cccc2ccccc12,7.69% (inactive)
18,CSc1cccc(NC(=S)N(C(C)C)C(C)c2ccccn2)c1 (stereo not given),-98.3% (active)
19,COc1ccc(N2CC(C(=O)NCCN3C(=O)S/C(=C\c4cccnc4)C3=O)CC2=O)c(OC)c1 (stereo not given),-26.5% (inactive)
20,O=[N+]([O-])c1ccc(C(S(=O)(=O)Cc2ccccc2)S(=O)(=O)Cc2ccccc2)cc1,-14.4% (inactive)
21,CCOC(=O)/C(C#N)=C/c1cn(CCC(=O)O)nc1-c1ccc(Br)cc1,0% (inactive)
22,COc1ccc(C(=O)NCc2ccc(Cl)cc2)cc1S(=O)(=O)N1CCCC1,-19.3% (inactive)

row,Structure (SMILES),activity change
1,Cn1ncc([N+](=O)[O-])c1C(=O)Nc1cc(Cl)ccc1Cl,-5.95% (inactive)
2,Cc1c(C(C)(C)O)[nH]c2ccc(C#N)cc12,38.6% (inactive)
3,CCc1ccc2c(c1)NC(=O)C2(C)Cc1ccc(OC(F)(F)F)cc1 (stereo not given),-20.9% (inactive)
4,C[C@@H]1CN([C@H](C)CO)C(=O)CCCn2nncc2CO[C@@H]1CN(C)C(=O)OCc1ccccc1,-18.7% (inactive)
5,Cc1cc(OCCCCOc2ccc(C#N)cc2)ccc1[N+](=O)[O-],0% (inactive)
6,O=C(C[C@H]1C[C@H]2c3cc(NS(=O)(=O)c4ccc(F)cc4)ccc3O[C@H]2[C@H](CO)O1)NCc1cc(F)ccc1F,9.17% (inactive)
7,FC(F)(F)Oc1ccc(NC(=S)NCc2ccccc2)cc1,-95% (active)
8,Cc1cccc(-c2nc(Nc3ccc(O)cc3)c3ccccc3n2)c1,-81.3% (active)
9,COc1ccc(CN(C)Cc2nc3cc(OC)c(OC)cc3c(=O)[nH]2)c(OC)c1,1.63% (inactive)
10,O=C1COc2ccc(S(=O)(=O)Nc3ccc(OC(F)(F)F)cc3)cc2N1,6.28% (inactive)
11,C#CCOc1ccc(/C=C2/C(=O)ON=C2C)cc1OCC,-87.9% (active)
12,COc1ccc(N2CCC(N3CCN(C)C(CCO)C3)CC2)cc1 (stereo not given),15.4% (inactive)
13,C=CCN(CC=C)C(=O)COC(=O)c1n[nH]c2ccccc12,18.7% (inactive)
14,CCOc1ccc(/C=N/OCC(=O)NCc2cccs2)cc1,-0.513% (inactive)
15,Cc1cc(=O)c2ccc(NC(=O)c3ccccc3)cc2[nH]1,-15.4% (inactive)
16,Cc1cnc(NC(=O)C2CCCC2)s1,-15.9% (inactive)
17,CC1CCN(CC(O)COc2ccc(C(=O)c3ccccc3)cc2)CC1 (stereo not given),-22.3% (inactive)
18,N#CC1=C(N)OC2=C(C(=O)CCC2)C1C1CC=CCC1 (stereo not given),0.456% (inactive)
19,CCOC(=O)Nc1sc(C(=O)N(C)C)c(C)c1C(=O)OCC,20.1% (inactive)
20,CC(C)(C)NC(=O)Cn1c(SCC(=O)Nc2nccs2)nc2ccccc21,-11.3% (inactive)
21,Nc1cccc(OCCCCCOc2cccc(N)c2)c1,-27.6% (inactive)
22,O=C(NCc1cccnc1)c1cc(C2CCCN(C(=O)C3CCCCC3)C2)on1 (stereo not given),-24.1% (inactive)

row,Structure (SMILES),activity change
1,COC(=O)C1=CO[C@@H](O[C@@H]2O[C@H](CO)[C@@H](O)[C@H](O)[C@H]2O)C2C1C[C@H](O)[C@@H]2C (stereo not given in full),15.4% (inactive)
2,Cc1ccc(N(C(=O)Cc2cccs2)C(C(=O)NCC2CCCO2)c2ccncc2)cc1 (stereo not given),-6.16% (inactive)
3,CC(C)(CCl)C(=O)Nc1ccc(Sc2ccc(F)cc2)cc1,-12.9% (inactive)
4,CNS(=O)(=O)c1ccc(NC(=O)Nc2ccc3c(c2)OCO3)cc1,-52.3% (active)
5,CCOC(=O)c1cccc(NC(=O)c2ccc(F)cc2F)c1,13.7% (inactive)
6,CCCCc1ccc(S(=O)(=O)NC(=O)C2(C)CCN2C(=O)c2c(C)noc2C)cc1 (stereo not given),24.9% (inactive)
7,CCc1nc2c(OCCc3cccc(OC)c3)cccn2c1N(C)C(=O)c1ccc(C)cc1,-7.64% (inactive)
8,O=C(/C=C/c1ccc(Cl)cc1Cl)c1cccnc1,-59.5% (active)
9,Cc1ccccc1C1=N/C(=C/c2cccnc2)C(=O)O1,38.6% (inactive)
10,COc1ccc2oc(=O)c(C(=O)N3CCCc4ccccc43)cc2c1,-74% (active)
11,CC(C(=O)NC1CCCC1)N1CCN(S(=O)(=O)c2ccccc2Cl)CC1 (stereo not given),-3.55% (inactive)
12,CC(=O)Nc1cccc(Nc2nc(-c3cccs3)nc3ccccc23)c1,-65.6% (active)
13,COc1ccc(CN2CCC(n3nccc3NC(=O)CCCc3ccccc3)CC2)cc1C,-65% (active)
14,CC1(C)NC(=O)N(CC(=O)Nc2ccc(-c3ccccc3)cc2)C1=O,4.98% (inactive)
15,CC(=O)c1ccc(S(=O)(=O)NCc2nnnn2-c2ccccc2)cc1,8.11% (inactive)
16,CCOC(=O)C1CCCN(C(=O)c2ccc(C)c(S(=O)(=O)N3CCCCC3)c2)C1 (stereo not given),4.44% (inactive)
17,O=C(Nc1nnc(-c2ccccc2)o1)c1cc(-c2cccs2)nc2ccccc12,23% (inactive)
18,Cc1ccc(SC(CC(=O)c2ccc(C(C)(C)C)cc2)C(=O)O)cc1 (stereo not given),-93.8% (active)
19,Cc1ccc(CS(=O)Cc2ccc(C(=O)N3CCOCC3)o2)cc1 (stereo not given),41.9% (inactive)
